Reference: the supplement of paper PMC8728848
Many of the other results were omitted from the sample, so the strongest signals are more common in it than they were.

Key:
Assay in all cases: glycan array binding signal (z-score within array); higher = stronger binding
Details in all cases: glycan notation: IUPAC condensed, linker removed
[1] = target: Fuc(a1-2)Gal(b1-3)GalNAc(b1-3)Gal(a1-4)Gal(b1-4)Glc
Method in brief: (§1)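 Negative Z-scores can be read as non-binding. The Z-score is calculated within each array and then averaged across arrays of one protein sequence at different concentrations or buffers and across linkers. Arrays, 3228 in all, were curated from the Consortium for Functional Glycomics database and kept only where the protein sequence was available.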

[2] = target: Fuc(a1-2)Gal(b1-3)GlcNAc(b1-3)[Gal(b1-4)GlcNAc(b1-6)]Gal(b1-4)Glc
Method in brief: as §1

[3] = target: Fuc(a1-2)Gal(b1-4)GlcNAc(b1-2)Man
Method in brief: as §1

[4] = target: Fuc(a1-2)Gal(b1-4)[Fuc(a1-3)]GlcNAc(b1-2)[Fuc(a1-2)Gal(b1-4)[Fuc(a1-3)]GlcNAc(b1-4)]Man(a1-3)[Fuc(a1-2)Gal(b1-4)[Fuc(a1-3)]GlcNAc(b1-2)Man(a1-6)]Man(b1-4)GlcNAc(b1-4)GlcNAc
Method in brief: as §1

[5] = target: Fuc(a1-2)Gal(b1-4)[Fuc(a1-3)]GlcNAc(b1-3)[Neu5Ac(a2-6)Gal(b1-4)GlcNAc(b1-6)]Gal(b1-4)Glc
Method in brief: as §1

[6] = target: Fuc(a1-2)Gal6S(b1-3)GlcNAc6S
Method in brief: as §1

[7] = target: Fuc(a1-2)[Gal(a1-3)]Gal(b1-3)GlcNAc(b1-2)Man(a1-3)[Fuc(a1-2)[Gal(a1-3)]Gal(b1-3)GlcNAc(b1-2)Man(a1-6)]Man(b1-4)GlcNAc(b1-4)GlcNAc
Method in brief: as §1

[8] = target: Fuc(a1-2)[Gal(a1-3)]Gal(b1-4)GlcNAc(b1-2)Man
Method in brief: as §1

[9] = target: Fuc(a1-2)[GalNAc(a1-3)]Gal(b1-3)GlcNAc(b1-6)GalNAc
Method in brief: as §1

[10] = target: Fuc(a1-2)[GalNAc(b1-3)]Gal
Method in brief: as §1

[11] = target: Fuc(a1-3)[Gal(b1-4)]GlcNAc(b1-2)Man
Method in brief: as §1

[12] = target: Fuc(a1-3)[Gal(b1-4)]GlcNAc(b1-6)GalNAc
Method in brief: as §1

Gal(a1-2)Gal = target: Gal(a1-2)Gal
Method in brief: as §1

Gal(a1-3)Gal(b1-3)GlcNAc = target: Gal(a1-3)Gal(b1-3)GlcNAc
Method in brief: as §1

Gal(a1-4)Gal(b1-4)GlcNAc = target: Gal(a1-4)Gal(b1-4)GlcNAc
Method in brief: as §1

[13] = target: Gal(b1-3)GalNAc(b1-4)Gal(b1-4)Glc
Method in brief: as §1

[14] = target: Gal(b1-3)GalNAc(b1-4)[Neu5Ac(a2-3)]Gal(b1-4)Glc
Method in brief: as §1

[15] = target: Gal(b1-3)GlcNAc(b1-2)Man(a1-3)[Gal(b1-3)GlcNAc(b1-2)Man(a1-6)]Man(b1-4)GlcNAc(b1-4)[Fuc(a1-6)]GlcNAc
Method in brief: as §1

[16] = target: Gal(b1-3)GlcNAc(b1-6)[Gal(b1-3)]GalNAc
Method in brief: as §1

Gal(b1-3)GlcNAc6S = target: Gal(b1-3)GlcNAc6S
Method in brief: as §1

[17] = target: Gal(b1-4)GlcNAc(b1-2)Man(a1-3)Man(b1-4)GlcNAc(b1-4)GlcNAc
Method in brief: as §1

[18] = target: Gal(b1-4)GlcNAc(b1-3)Gal(b1-4)GlcNAc(b1-3)Gal(b1-4)GlcNAc(b1-2)[Gal(b1-4)GlcNAc(b1-3)Gal(b1-4)GlcNAc(b1-3)Gal(b1-4)GlcNAc(b1-6)]Man(a1-6)[Gal(b1-4)GlcNAc(b1-3)Gal(b1-4)GlcNAc(b1-3)Gal(b1-4)GlcNAc(b1-2)Man(a1-3)]Man(b1-4)GlcNAc(b1-4)[Fuc(a1-6)]GlcNAc
Method in brief: as §1

[19] = target: Gal(b1-4)GlcNAc(b1-3)Gal(b1-4)GlcNAc(b1-3)Gal(b1-4)GlcNAc(b1-3)Gal(b1-4)GlcNAc(b1-3)Gal(b1-4)GlcNAc(b1-2)Man(a1-3)[Gal(b1-4)GlcNAc(b1-3)Gal(b1-4)GlcNAc(b1-3)Gal(b1-4)GlcNAc(b1-3)Gal(b1-4)GlcNAc(b1-3)Gal(b1-4)GlcNAc(b1-2)Man(a1-6)]Man(b1-4)GlcNAc(b1-4)GlcNAc
Method in brief: as §1

[20] = target: Gal(b1-4)GlcNAc(b1-3)Gal(b1-4)GlcNAc(b1-3)Gal(b1-4)GlcNAc(b1-3)Gal(b1-4)GlcNAc(b1-3)Gal(b1-4)GlcNAc(b1-3)Gal(b1-4)GlcNAc(b1-2)Man(a1-3)[Gal(b1-4)GlcNAc(b1-3)Gal(b1-4)GlcNAc(b1-3)Gal(b1-4)GlcNAc(b1-3)Gal(b1-4)GlcNAc(b1-3)Gal(b1-4)GlcNAc(b1-3)Gal(b1-4)GlcNAc(b1-2)Man(a1-6)]Man(b1-4)GlcNAc(b1-4)GlcNAc
Method in brief: as §1

[21] = target: Gal(b1-4)GlcNAc(b1-3)Gal(b1-4)GlcNAc(b1-3)[Gal(b1-4)GlcNAc(b1-3)Gal(b1-4)GlcNAc(b1-6)]GalNAc
Method in brief: as §1

[22] = target: Gal(b1-4)GlcNAc(b1-3)[Fuc(a1-3)GlcNAc(b1-6)]Gal(b1-4)Glc
Method in brief: as §1

[23] = target: Gal(b1-4)GlcNAc(b1-6)[Gal(b1-4)GlcNAc(b1-3)]GalNAc
Method in brief: as §1

Gal3S(b1-4)Glc = target: Gal3S(b1-4)Glc
Method in brief: as §1

[24] = target: Gal3S(b1-4)[Fuc(a1-3)]Glc6S
Method in brief: as §1

Gal6S(b1-4)GlcNAc = target: Gal6S(b1-4)GlcNAc
Method in brief: as §1

GalNAc(a1-3)GalNAc = target: GalNAc(a1-3)GalNAc
Method in brief: as §1

GalNAc(b1-4)GlcNAc6S = target: GalNAc(b1-4)GlcNAc6S
Method in brief: as §1

[25] = target: Glc(a1-6)Glc(a1-6)Glc(a1-6)Glc
Method in brief: as §1

[26] = target: GlcA3S(b1-3)Gal(b1-4)GlcNAc(b1-2)Man
Method in brief: as §1

[27] = target: GlcNAc(a1-4)Gal(b1-4)GlcNAc(b1-3)Gal(b1-4)Glc
Method in brief: as §1

[28] = target: GlcNAc(b1-2)[GlcNAc(b1-6)]Man(a1-6)[GlcNAc(b1-2)Man(a1-3)]Man(b1-4)GlcNAc(b1-4)GlcNAc
Method in brief: as §1

[29] = target: GlcNAc(b1-3)Gal(b1-4)GlcNAc(b1-3)Gal(b1-4)GlcNAc(b1-2)[GlcNAc(b1-3)Gal(b1-4)GlcNAc(b1-3)Gal(b1-4)GlcNAc(b1-6)]Man(a1-6)[GlcNAc(b1-3)Gal(b1-4)GlcNAc(b1-3)Gal(b1-4)GlcNAc(b1-2)Man(a1-3)]Man(b1-4)GlcNAc(b1-4)[Fuc(a1-6)]GlcNAc
Method in brief: as §1

[30] = target: GlcNAc(b1-3)Gal(b1-4)GlcNAc(b1-3)Gal(b1-4)GlcNAc(b1-3)Gal(b1-4)GlcNAc(b1-2)Man(a1-3)[GlcNAc(b1-3)Gal(b1-4)GlcNAc(b1-3)Gal(b1-4)GlcNAc(b1-3)Gal(b1-4)GlcNAc(b1-2)Man(a1-6)]Man(b1-4)GlcNAc(b1-4)[Fuc(a1-6)]GlcNAc
Method in brief: as §1

[31] = target: GlcNAc6S(b1-3)Gal(b1-4)GlcNAc
Method in brief: as §1

[32] = target: Neu5Ac(a2-3)Gal(b1-3)GlcNAc(b1-3)Gal(b1-3)GlcNAc
Method in brief: as §1

[33] = target: Neu5Ac(a2-3)Gal(b1-3)GlcNAc(b1-3)Gal(b1-4)GlcNAc
Method in brief: as §1

[34] = target: Neu5Ac(a2-3)Gal(b1-3)GlcNAc6S
Method in brief: as §1

[35] = target: Neu5Ac(a2-3)Gal(b1-3)[Fuc(a1-4)]GlcNAc(b1-3)Gal(b1-4)[Fuc(a1-3)]GlcNAc
Method in brief: as §1

[36] = target: Neu5Ac(a2-3)[GalNAc(b1-4)]Gal(b1-4)Glc
Method in brief: as §1

[37] = target: Neu5Ac(a2-6)Gal(b1-4)GlcNAc(b1-2)Man(a1-6)Man(b1-4)GlcNAc(b1-4)GlcNAc
Method in brief: as §1

[38] = target: Neu5Ac(a2-6)Gal(b1-4)GlcNAc(b1-2)Man(a1-6)[Gal(b1-4)GlcNAc(b1-2)Man(a1-3)]Man(b1-4)GlcNAc(b1-4)GlcNAc
Method in brief: as §1

[39] = target: Neu5Ac(a2-6)Gal(b1-4)GlcNAc(b1-2)[Neu5Ac(a2-6)Gal(b1-4)GlcNAc(b1-4)]Man(a1-3)[GlcNAc(b1-4)][Neu5Ac(a2-6)Gal(b1-4)GlcNAc(b1-2)[Neu5Ac(a2-6)Gal(b1-4)GlcNAc(b1-6)]Man(a1-6)]Man(b1-4)GlcNAc(b1-4)GlcNAc
Method in brief: as §1

[40] = target: Neu5Ac(a2-6)GalNAc(b1-4)GlcNAc
Method in brief: as §1

[41] = target: Neu5Ac(a2-8)Neu5Ac(a2-3)[GalNAc(b1-4)]Gal(b1-4)Glc
Method in brief: as §1

[42] = target: Neu5Ac(a2-8)Neu5Ac(a2-8)Neu5Ac(a2-3)Gal(b1-4)Glc
Method in brief: as §1

[43] = target: Neu5Gc(a2-3)Gal(b1-4)GlcNAc(b1-3)Gal(b1-4)GlcNAc(b1-2)Man(a1-3)[Neu5Gc(a2-3)Gal(b1-4)GlcNAc(b1-3)Gal(b1-4)GlcNAc(b1-2)Man(a1-6)]Man(b1-4)GlcNAc(b1-4)GlcNAc
Method in brief: as §1

B1: GS7807F-bth-514-18-514 (Bacteroides thetaiotaomicron) (protein)
chain: AGSCTGNFEEYNTNQFQIHEADPSTLMKSMIETIVNIQQNDSQMMDQMVGQLGGYLTCANVWSGTNFGTFNQSDAWNAGPWNTNFEKIYGNFFQIQEATNESGHYYAFARMIRAITMLRVADCYGPMPYSQVKKGNFYVAYDTEEQVYKNIMEDFASAANVLYNYYKDTNGNAPLASNDPVFSGNYANWARLANSMRLRVAIRISTAYPEMAKENAEAAASHEAGLIEANNDNAMMDCGSQTNPYQLAAVSWGDLRVNANIVDYMNGYGDPRMSKYFNHSTFTGHTQEYVGMRSGEDGFAKSDVAGYSIPAITGTSKLLVFCAAETAFLRAEGKLKNWSVGNKSAKEYYEEGIKLSMEQYGTTMPDNYLTNTEKPTVSHNNDPRGHAYTISNTVAVAWNDNNEEENLQRIITQKWIANYPLGLEAWAEYRRTGYPELYPCIDNLSPSGVDSKRGMRRLRFPYTEVQNNHSNYQQGVSYLKNGGPDNEATDLSWGKTN
glycan array binding signal (z-score) [1]: -0.883
glycan array binding signal (z-score) [2]: -0.372
glycan array binding signal (z-score) [3]: -0.353
glycan array binding signal (z-score) [4]: -0.286
glycan array binding signal (z-score) [5]: -0.798
glycan array binding signal (z-score) [6]: -0.358
glycan array binding signal (z-score) [7]: 0.454
glycan array binding signal (z-score) [8]: -0.295
glycan array binding signal (z-score) [9]: -0.854
glycan array binding signal (z-score) [10]: 3.2
glycan array binding signal (z-score) [11]: -0.562
glycan array binding signal (z-score) [12]: -0.328
glycan array binding signal (z-score) (Gal(a1-2)Gal): -0.45
glycan array binding signal (z-score) (Gal(a1-3)Gal(b1-3)GlcNAc): 0.018
glycan array binding signal (z-score) (Gal(a1-4)Gal(b1-4)GlcNAc): 0.384
glycan array binding signal (z-score) [13]: 0.212
glycan array binding signal (z-score) [14]: 3.23
glycan array binding signal (z-score) [15]: 0.491
glycan array binding signal (z-score) [16]: 1.38
glycan array binding signal (z-score) (Gal(b1-3)GlcNAc6S): 2.12
glycan array binding signal (z-score) [17]: 0.202
glycan array binding signal (z-score) [18]: 3.25
glycan array binding signal (z-score) [19]: 4.26
glycan array binding signal (z-score) [20]: 3.26
glycan array binding signal (z-score) [21]: 3.96
glycan array binding signal (z-score) [22]: 1.53
glycan array binding signal (z-score) [23]: 0.25
glycan array binding signal (z-score) (Gal3S(b1-4)Glc): 0.164
glycan array binding signal (z-score) [24]: 3.48
glycan array binding signal (z-score) (Gal6S(b1-4)GlcNAc): 0.547
glycan array binding signal (z-score) (GalNAc(a1-3)GalNAc): 0.13
glycan array binding signal (z-score) (GalNAc(b1-4)GlcNAc6S): 0.521
glycan array binding signal (z-score) [25]: -0.652
glycan array binding signal (z-score) [26]: -0.771
glycan array binding signal (z-score) [27]: -0.587
glycan array binding signal (z-score) [28]: -0.73
glycan array binding signal (z-score) [29]: 0.581
glycan array binding signal (z-score) [30]: 3.26
glycan array binding signal (z-score) [31]: 1.06
glycan array binding signal (z-score) [32]: -0.891
glycan array binding signal (z-score) [33]: -0.842
glycan array binding signal (z-score) [34]: -0.491
glycan array binding signal (z-score) [35]: 0.124
glycan array binding signal (z-score) [36]: -0.409
glycan array binding signal (z-score) [37]: 3.88
glycan array binding signal (z-score) [38]: 3.49
glycan array binding signal (z-score) [39]: 0.039
glycan array binding signal (z-score) [40]: -0.875
glycan array binding signal (z-score) [41]: 3.32
glycan array binding signal (z-score) [42]: -0.82
glycan array binding signal (z-score) [43]: -0.775
